Assay outcomes (PubChem BioAssay)
Only some compounds are listed: those with a hit (about 14% of all), similar ones and a draw of the others.
Pf growth 96h: P. falciparum growth inhibition at 96 hours; AID 504834; P. falciparum luciferase reporter growth, 96 h; Potency, µM (top dose mostly 28.7 µM), inactives show at the highest dose activity change, negative = inhibition, actives largely listed as inhibitors; hit rate 6.9% among 320,000; also: potency is read from the fitted curve at half-maximal effect
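Delayed-death screen, second-generation endpoint: infected erythrocytes, 2% hematocrit, 0.05% parasitemia final; 96 hours at 37 C, 5% CO2; luciferase detection reagent; luminescence decrease equals reduced growth.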
Pf growth 48h: P. falciparum growth inhibition at 48 hours (one generation). P. falciparum luciferase growth in erythrocytes, 48 h. AID 504832. Potency, µM (series often up to 28.7 µM), for the others: top-dose activity change, negative = inhibition, hits mostly inhibitors. hit rate 5.9% among 310,000; also: potency is read from the fitted curve at half-maximal effect
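A one-generation exposure of luciferase-tagged malaria parasites in RPMI 1640/Albumax erythrocyte culture, 37 C and 5% CO2. Inhibition is inferred from decreased luminescence after adding detection reagent.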
HCMV inh: human cytomegalovirus inhibition; HFF cells, HCMV-luciferase reporter, 72 h; stronger effect = lower value; hit rate 4.5% among 410,000; activity change, negative = inhibition, % at 57.5 µM; in the data active = activity change below about -60%; inconclusive = no clear call, values can overlap the other calls; inactive = above about -39%
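Cell-based, HFFs, 1000 cells/well, 16 h 37C; cpds in DMSO + HCMV-luc, MOI 1 PFU/cell; 72 h 37C; OneGlo luminescence after 5 min RT; norm. to buffer vs Salinomycin 10uM.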
Sm TGR inh: blocks Schistosoma mansoni thioredoxin glutathione reductase | Q962Y6 | purified TGR, DTNB reduction, TNB absorbance 405 nm | Potency, µM (series often up to 114 µM), without a hit: top-dose activity change, negative = inhibition, hits mostly inhibitors | hit rate 3% among 360,000; also: potency is read from the fitted curve at half-maximal effect; nearly all actives have a fitted effect of over 60% in size
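First, TGR (20 nM dispensed) and NADPH were mixed with compound. Second, a 15 min room-temperature incubation followed. Third, further NADPH and then DTNB were added to start the reaction. Finally, TNB absorbance was monitored kinetically.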
Giardia FBPA inh: blocks Giardia fructose-bisphosphate aldolase activity; A8B2U2; purified Giardia FBPA; Potency, µM (titrated, usually from 59.6 µM), for inactives: at the highest dose activity, negative = inhibition, actives largely listed as inhibitors; hit rate 0.71% among 290,000; AID 2451; also: potency is read from the fitted curve at half-maximal effect; nearly all actives have a fitted effect of over 55% in size
Target sequence (A8B2U2 whole entry, looked up): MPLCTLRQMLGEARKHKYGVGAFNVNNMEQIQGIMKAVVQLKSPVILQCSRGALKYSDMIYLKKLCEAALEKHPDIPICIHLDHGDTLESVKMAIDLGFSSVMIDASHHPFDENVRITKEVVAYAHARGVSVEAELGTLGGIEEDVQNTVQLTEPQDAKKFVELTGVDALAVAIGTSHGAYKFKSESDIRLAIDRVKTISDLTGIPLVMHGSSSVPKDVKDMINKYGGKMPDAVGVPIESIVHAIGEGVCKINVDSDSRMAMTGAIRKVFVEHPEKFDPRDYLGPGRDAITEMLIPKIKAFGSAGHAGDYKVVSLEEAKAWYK
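Giardia FBPA (40 nM reagent) was preincubated 10 min at RT with compound (up to 57.5 uM final), then substrate plus GAPDH/TPI/NAD/arsenate coupling system with diaphorase/resazurin was added; resorufin fluorescence (525/598 nm) was read after 20 min.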
Numbers without * were called inactive; ? = inconclusive; nt = no result shown; [ ] = remark or other dose. Unless noted, calls follow the shape of the dose curve; as a rule, active = well fitted curve in the direction sought with a large enough effect; inconclusive = small, poorly fitted or top-dose-only effect, or another doubt; inactive = no such curve, though single readings can be large; an effect the other way counts as inactive or inconclusive. % is scaled to controls: 0 for no effect and ±100 for the full control effect.

SMILES | Pf growth 96h | Pf growth 48h | HCMV inh | Sm TGR inh | Giardia FBPA inh
COc1cccc(C(c2nnnn2Cc2ccccc2)N2CCN(C3CCCC3)CC2)c1OC (stereo unspecified) | 2.33µM* | -5.2% | -21.0 | -2.4% | 9.1%
CCOc1ccc(NC(=O)C23CC4CC(C2)CC(c2ccccc2)(C4)C3)cc1 | 1.85µM* | ? | -6.0 | 5.0% | -2.5%
CCN(CC(=O)Nc1c(F)cccc1F)C(=O)c1ccc(N2CCCCC2)c([N+](=O)[O-])c1 | -37.8% | -8.0% | -20.2 | -0.1% | nt
CN(Cc1cccnc1)C(=O)c1cc(COc2ccc3c(c2)CCCC3)on1 | 3.6% | ? | -65.1* | -22.8% | -4.2%
O=C(CSc1nnc2ccc(-c3ccccn3)nn12)Nc1ccc(F)cc1F | 38.7% | 9.3% | -28.6 | -3.5% | nt
C=CCc1ccc(OCC(O)CN2CCN(c3ccccc3)CC2)c(OC)c1 (stereo unspecified) | ? | -3.3%[0.00184 µM] | -61.8* | -35.7% | -20.1%
Nc1c(C(=O)NCc2ccccc2)c2nc3ccccc3nc2n1-c1ccc2c(c1)OCO2 | ? | -85.2% | -77.1* | ? | -10.3%
Cc1ccc(NC(=O)c2cc(-c3cc(Cl)ccc3C)n[nH]2)cc1NS(C)(=O)=O | nt | nt | -82.8* | nt | nt
CC(=O)Nc1ccc(-c2ccc3nnc(C)n3n2)cc1 | ? | -2.2% | 59.2 | -0.4% | -2.9%
CCOC(=O)c1c(NC(=O)CSc2nnc(CNc3ccc(F)cc3)o2)sc(C(C)=O)c1C | 1.65µM* | -16.3% | -26.6 | -1.8% | -3.1%
CC(=O)Nc1ccc(S(=O)(=O)Nc2nc3ccccc3nc2N2CCCC2)cc1 | nt | 14.5% | 1.7 | -27.5% | 24.6%
COc1cc2cc(CCCOC(=O)c3ccco3)oc(=O)c2cc1OC | 43.6% | 45.3% | 3.8 | 50.1µM* | nt
Cc1cccc(C)c1-n1nnnc1C(c1cccc2ccccc12)N1CCC(n2c(=O)[nH]c3ccccc32)CC1 (stereo unspecified) | nt | nt | 4.9 | nt | nt
[O-][n+]1c(/C=C/c2ccccc2)ccc2ccccc21 | 6.57µM* | 110.3% | 13.1 | 0.4% | -0.6%
CCOc1ccccc1NC(=O)CCCn1cc([N+](=O)[O-])cn1 | 3.29µM* | 11.1% | 19.8 | 1.2% | -5.7%
Cc1c(NC(=O)c2cccnc2Cl)c(=O)n(-c2ccccc2)n1C | ? | 6.0% | nt | -8.0% | -8.2%
CC(C)NC(=O)c1csc(N2CCN(CCc3ccccc3)C2=O)n1 | nt | nt | 11.2 | nt | nt
Cc1ccc(C(=O)c2oc3ccccc3c2NC(=O)Cc2ccccc2)cc1 | nt | nt | -16.9 | -4.5% | nt
COc1ccc(NC(=O)CN(C)Cc2cccs2)cc1Cl | -28.3% | ? | 13.9 | 0.7% | 10.6%
N#Cc1nc(Nc2ccccc2)nc(NC2CCCCC2)n1 | nt | nt | nt | nt | -1.5%
O=C(O)c1ccc(N2C(=O)/C(=C/c3ccc(-c4ccc([N+](=O)[O-])cc4)o3)C=C2c2ccccc2)cc1 | 16.7% | ? | nt | 44.7µM* | -10.1%
CC(C)CNC(=O)N1CCN(S(=O)(=O)c2ccc3c(ccn3C)c2)CC1 | nt | nt | 12.3 | 5.7% | nt
COc1ccc(CCN2CC(O)=C(c3nc4ccccc4c(=O)[nH]3)C2=N)cc1OC | nt | 13.1µM* | -20.3 | 1.2% | -5.0%
S=C(NN=C1C2CC3CC(C2)CC1C3)Nc1ccccc1 | 10.4µM* | nt | -25.5 | -7.8% | ?
CCCCCCCCCCCCC/C=C/[C@@H](O)[C@H](COP(=O)([O-])OCC[N+](C)(C)C)NC(=O)CCCCCCCCCCCCCCCCC | nt | nt | nt | nt | 5.4%
SMILES | Pf growth 96h | Pf growth 48h | HCMV inh | Sm TGR inh | Giardia FBPA inh
CC/C=C\C/C=C\C/C=C\C/C=C\C/C=C\C/C=C\CCC(=O)NCCCC(=O)O | nt | nt | nt | nt | -2.4%
Nc1ncc(Br)cc1S(=O)(=O)NCCC(=O)N1CCN(c2ccccc2)CC1 | 34.1% | 6.57µM* | -17.0 | 2.4% | nt
Cc1ccc(C(=O)N/C(=C/c2cccs2)C(=O)NCc2ccco2)cc1 | 0.522µM* | -3.3% | -7.3 | -3.6% | 2.3%
CCCn1cc2c(c1-c1ccc(C)cc1)c(=O)n(C)c(=O)n2C | 3.0% | -4.8% | 23.0 | 0.0% | -0.3%
CCn1c(=N)c(C(=O)NC2CCCCC2)cc2c(=O)n3cc(C)ccc3nc21 | nt | nt | 8.4 | -3.8% | nt
COc1ccccc1-c1cc(C(F)(F)F)nc(S(=O)(=O)CCCC(=O)N2CCCCC2C)n1 (stereo unspecified) | 32.3% | ? | 13.8 | 22.4µM* | -0.3%
CCN(CC(=O)N1CCCC1)S(=O)(=O)c1cc(C)ccc1OC | 0.0% | -7.1% | 10.8 | 10.0% | -3.4%
CCC(=O)N(CCC(Cc1ccccc1)c1ccco1)Cc1ccco1 (stereo unspecified) | -15.6% | ? | ? | ? | 4.2%
CCCN(CC(=O)Nc1ccccc1C)C(=O)c1ccc(S(=O)(=O)N2CCCCCC2)cc1 | ? | ? | 5.8 | 2.4% | nt
C=C(C)CN(CC)C(=O)CSc1ccc(S(=O)(=O)N2CCN(Cc3ccccc3)CC2)cn1 | 8.28µM* | ? | -21.3 | -21.2% | nt
Cn1ccc(NC(=O)c2ccc([N+](=O)[O-])cc2)n1 | 24.5% | -0.7% | -21.5 | -2.6% | nt
Cc1cc(NC(=O)C2CC=CCC2C(=O)O)ccc1NC(=O)c1ccccc1 (stereo unspecified) | 9.28µM* | ? | 23.6 | -34.6% | nt
CCCCN(C(=O)c1ccc2c(c1)S(=O)(=O)N=C1CCCCCN12)c1c(N)n(CCCC)c(=O)[nH]c1=O | 4.8% | -1.8% | -10.0 | -22.1% | nt
Cc1ccccc1CN1C(=O)CS/C1=N/N=C/c1ccco1 | ? | ? | 9.2 | 11.2µM* | -15.0%
CCC1CCC(C(=O)NC(C(=O)NCCN2CCOCC2)C(C)C)CC1 (stereo unspecified) | ? | 2.6% | -15.3 | 83.4% | -2.3%
Cc1cccc(C(=O)OCN2C(=O)c3ccccc3C2=O)c1[N+](=O)[O-] | 30.1% | 26.3% | 15.8 | 5.0% | nt
CCc1ccccc1N1CSC2=C(C#N)C(c3ccccc3F)CC(=O)N2C1 (stereo unspecified) | -15.6% | nt | 7.8 | 17.8µM* | 6.29µM*
O=C(NCCc1ccccc1)c1ccc(CSc2nc3cccnc3n2Cc2ccccc2)cc1 | nt | nt | -3.0 | 0.5% | nt
CCOC(=O)CCNC(=O)N1CCC(CCC(=O)NCc2ccc(F)cc2)CC1 | ? | ? | 33.1 | 2.6% | 4.6%
CC(C)c1ccc(Nc2nc3c(S(=O)(=O)c4ccc(Br)cc4)nnn3c3ccsc23)cc1 | nt | nt | 4.8 | 5.5% | nt
CSc1nc(COC(=O)NC(C)C)c(COC(=O)NC(C)C)n1Cc1ccccc1 | nt | nt | -9.6 | nt | nt
CCc1cccc(NS(=O)(=O)c2ccc(-n3cccn3)cc2)c1 | 13.1µM* | 25.7% | -32.6 | 2.9% | 4.3%
O=C(CN1CCN(CC(=O)c2ccc(F)cc2)CC1)Nc1ccccc1Cl | 84.5% | ? | -26.7 | 14.1µM* | -8.3%
